Assay results as given in PubChem BioAssay AID602144 (Vanderbilt Specialized Chemistry Center, 2011).
A number with no mark means an inactive call. Calls of active or inactive are those of the source. Rule as the data show it: active = remaining activity below about 50%; inactive = the rest.

Target: Phospholipase D1 (Homo sapiens) (UniProt Q13393)
Assay: PLD1 inhibitors in cells, Calu-1 cells, single concentration (AID 602144);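 also: tested at 200 nM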
Details: cellular PLD1 activity, active compounds read low

Phospholipase D1 (Homo sapiens), sequence (Q13393 whole entry, looked up): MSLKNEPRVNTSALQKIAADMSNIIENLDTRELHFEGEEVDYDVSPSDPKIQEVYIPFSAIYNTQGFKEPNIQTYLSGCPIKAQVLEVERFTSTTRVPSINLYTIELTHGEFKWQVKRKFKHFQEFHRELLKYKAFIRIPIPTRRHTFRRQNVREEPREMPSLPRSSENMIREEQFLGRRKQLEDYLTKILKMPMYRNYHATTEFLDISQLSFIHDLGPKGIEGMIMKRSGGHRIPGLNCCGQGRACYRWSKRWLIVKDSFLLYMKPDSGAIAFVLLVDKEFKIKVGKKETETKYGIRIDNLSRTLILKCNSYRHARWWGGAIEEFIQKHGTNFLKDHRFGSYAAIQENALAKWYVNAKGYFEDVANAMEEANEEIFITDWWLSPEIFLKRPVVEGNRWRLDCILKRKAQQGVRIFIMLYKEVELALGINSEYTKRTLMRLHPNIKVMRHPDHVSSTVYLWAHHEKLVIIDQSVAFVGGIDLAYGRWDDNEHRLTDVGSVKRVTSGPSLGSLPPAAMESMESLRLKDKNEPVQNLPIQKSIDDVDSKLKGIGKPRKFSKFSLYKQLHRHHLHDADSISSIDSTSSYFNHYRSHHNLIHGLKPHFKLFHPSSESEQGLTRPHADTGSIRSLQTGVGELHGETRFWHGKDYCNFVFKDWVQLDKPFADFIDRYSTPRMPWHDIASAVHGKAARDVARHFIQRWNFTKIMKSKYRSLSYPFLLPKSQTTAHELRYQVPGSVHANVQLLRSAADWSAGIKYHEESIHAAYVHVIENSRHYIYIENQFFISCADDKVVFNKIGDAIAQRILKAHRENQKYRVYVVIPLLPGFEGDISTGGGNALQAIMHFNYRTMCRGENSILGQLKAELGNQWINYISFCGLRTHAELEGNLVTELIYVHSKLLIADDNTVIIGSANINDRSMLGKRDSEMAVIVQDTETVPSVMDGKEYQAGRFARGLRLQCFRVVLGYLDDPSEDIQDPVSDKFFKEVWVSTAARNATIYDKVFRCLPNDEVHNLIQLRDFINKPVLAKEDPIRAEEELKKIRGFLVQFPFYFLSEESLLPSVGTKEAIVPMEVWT
Phospholipase D1 (Homo sapiens), sequence (Q13393 whole entry, looked up): as above

Row | SMILES | remaining activity
1 | O=C(NCCN1CCC2(CC1)C(=O)NCN2c1cccc(F)c1)c1ccc(OC(F)(F)F)cc1 | 96.9%
2 | O=C(COCc1ccccc1)NCCN1CCC2(CC1)C(=O)NCN2c1cccc(F)c1 | 108%
3 | O=C(NCCN1CCC2(CC1)C(=O)NCN2c1ccc(F)c(F)c1)c1cc2cc(F)ccc2[nH]1 | 69.1%
4 | O=C(NCCN1CCC2(CC1)C(=O)NCN2c1cccc(F)c1)c1cc(C(F)(F)F)ccc1C(F)(F)F | 86.3%
5 | Nc1ccc(C(=O)NCCN2CCC3(CC2)C(=O)NCN3c2ccccc2)cc1OC(F)(F)F | 91.5%
6 | O=C(NCCN1CCC2(CC1)C(=O)NCN2c1ccccc1)c1cc(Br)c(Br)o1 | 66.9%
7 | O=C(NCCN1CCC2(CC1)C(=O)NCN2c1ccccc1)c1cc(-c2ccccc2)no1 | 97.4%
8 | O=C1NCN(c2ccccc2)C12CCN(CCN1CCCC1)CC2 | 116%
9 | O=C(NCCN1CCC2(CC1)C(=O)NCN2c1ccccc1)c1ccncn1 | 124%
10 | C[C@@H](CN1CCC2(CC1)C(=O)NCN2c1ccc(F)c(F)c1)NC(=O)c1cc2ccccc2[nH]1 | 0% (active)
11 | O=C(c1cnc2ccccc2c1)N1CC(N2CCC(n3c(=O)[nH]c4ccccc43)CC2)C1 | 119%
12 | COc1cccc(C(=O)NCCN2CCC3(CC2)C(=O)NCN3c2ccccc2)n1 | 137%
13 | C[C@@H](CN1CCC2(CC1)C(=O)N(Cc1ccccc1)c1ccccc12)NC(=O)c1ccc2ccccc2c1 | 90.4%
14 | CCOC(=O)CCN1CCC2(CC1)C(=O)NCN2c1ccccc1 | 83.2%
15 | O=C(NCCN1CCC2(CC1)C(=O)NCN2c1cccc(F)c1)c1ccc(-c2ccccc2)cc1 | 93%
16 | O=C(C1C[C@H]1c1ccccc1)N1CC(N2CCC(n3c(=O)[nH]c4ccccc43)CC2)C1 (stereo partly drawn) | 125%
17 | CN(CCN1CCC2(CC1)C(=O)NCN2c1ccccc1)C(=O)c1ccc2ccccc2c1 | 84.1%

Row | SMILES | remaining activity
18 | NC1(CN2CCC3(CC2)C(=O)NCN3c2ccccc2)CCCC1 (tested in a mixture with another compound) | 85.3%
19 | O=C(NCCN1CCC2(CC1)C(=O)NCN2c1cccc(F)c1)C12CC3CC(CC(C3)C1)C2 | 98.7%
20 | O=C(NCCCN1CCC2(CC1)C(=O)NCN2c1ccccc1)c1cnc2ccccc2c1 | 99%
21 | C[C@@H](CN1CCC2(CC1)C(=O)NCN2c1ccc(F)c(F)c1)NC(=O)c1ccc(Cl)cc1 | 6.51% (active)
22 | O=C(C1CC1c1ccccc1)N1CC(N2CCC3(CC2)C(=O)NCN3c2ccccc2)C1 (stereo not drawn) | 94.4%
23 | O=C(NCCN1CCC2(CC1)C(=O)NCN2c1cccc(F)c1)C1CCCCC1 | 102%
24 | C[C@@H](CN1CCC2(CC1)C(=O)NCN2c1ccccc1)NC(=O)c1ccc(F)c(F)c1 | 34.3% (active)
25 | O=C(NCCCN1CCC2(CC1)C(=O)NCN2c1ccccc1)c1ccc2ccccc2c1 | 81%
26 | O=C(NCCN1CCC2(CC1)C(=O)NCN2c1cccc(F)c1)c1ccc(Cl)cc1Cl | 110%
27 | O=C(NCCN1CCC2(CC1)C(=O)NCN2c1ccc(Br)cc1)c1ccc2ccccc2c1 | 92.7%
28 | O=C(NCCN1CCC2(CC1)C(=O)NCN2c1ccccc1)c1cnc2ccccc2n1 | 96.5%
29 | O=C(Cc1cccs1)NCCN1CCC2(CC1)C(=O)NCN2c1cccc(F)c1 | 89.8%
30 | O=C(CCN1CCC2(CC1)C(=O)NCN2c1ccccc1)Nc1ccc(Cl)cc1 | 122%
31 | O=C(NCCN1CCC2(CC1)C(=O)NCN2c1ccc(F)cc1)c1ccc2cc(F)ccc2c1 | 94.6%
32 | Cc1ccccc1C(=O)N(CCN1CCC2(CC1)C(=O)NCN2c1cccc(F)c1)C(=O)c1ccccc1C | 105%
33 | C[C@H](CN1CCC2(CC1)C(=O)NCN2c1ccccc1)NC(=O)c1cc(Br)c(Br)o1 | 71.8%
